# About 390 (7%) of roughly 5,600 compounds showed an effect of 50% or more. The full list was thinned out, with strong results kept by preference. Residues, ends and D or L forms follow the SMILES beside them. *: point of attachment. PhAc = O=C(Cc1ccccc1)*
# Columns and labels:
# [1] = molecular target: T1, Protein deacetylase HDAC6 (Homo sapiens) (UniProt Q9UBN7); conditions: at 10 µM
# T1 sequence (whole entry): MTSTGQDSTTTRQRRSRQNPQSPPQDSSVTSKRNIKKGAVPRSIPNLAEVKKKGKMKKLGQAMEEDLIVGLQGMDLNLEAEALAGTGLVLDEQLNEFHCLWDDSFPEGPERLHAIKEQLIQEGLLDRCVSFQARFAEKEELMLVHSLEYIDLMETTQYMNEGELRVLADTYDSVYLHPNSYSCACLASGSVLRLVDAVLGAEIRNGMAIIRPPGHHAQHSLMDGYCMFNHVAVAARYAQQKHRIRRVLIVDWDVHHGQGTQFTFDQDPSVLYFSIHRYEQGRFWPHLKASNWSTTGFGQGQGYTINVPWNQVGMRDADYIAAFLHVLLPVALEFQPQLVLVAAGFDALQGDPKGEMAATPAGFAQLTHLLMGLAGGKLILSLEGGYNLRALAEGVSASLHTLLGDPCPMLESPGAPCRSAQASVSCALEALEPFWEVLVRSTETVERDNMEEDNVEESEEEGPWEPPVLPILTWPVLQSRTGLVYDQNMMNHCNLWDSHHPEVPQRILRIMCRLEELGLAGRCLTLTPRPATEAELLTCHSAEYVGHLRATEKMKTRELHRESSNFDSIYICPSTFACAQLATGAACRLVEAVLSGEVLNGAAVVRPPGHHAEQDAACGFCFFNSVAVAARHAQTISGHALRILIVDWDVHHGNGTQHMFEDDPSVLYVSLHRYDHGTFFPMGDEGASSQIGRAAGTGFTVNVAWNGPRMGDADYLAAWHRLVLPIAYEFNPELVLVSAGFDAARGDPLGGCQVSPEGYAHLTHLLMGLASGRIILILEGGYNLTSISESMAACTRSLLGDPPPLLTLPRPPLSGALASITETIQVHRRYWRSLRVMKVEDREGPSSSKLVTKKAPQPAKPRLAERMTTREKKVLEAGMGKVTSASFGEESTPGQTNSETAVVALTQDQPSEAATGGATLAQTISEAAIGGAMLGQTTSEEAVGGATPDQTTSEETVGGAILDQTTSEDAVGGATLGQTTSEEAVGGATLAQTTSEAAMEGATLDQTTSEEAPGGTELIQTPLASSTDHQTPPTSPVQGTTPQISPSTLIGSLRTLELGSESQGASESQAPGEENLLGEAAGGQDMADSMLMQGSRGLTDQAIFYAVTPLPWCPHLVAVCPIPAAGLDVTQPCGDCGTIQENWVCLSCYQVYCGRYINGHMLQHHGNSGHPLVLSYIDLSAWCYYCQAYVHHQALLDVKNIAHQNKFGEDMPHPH
# [2] = molecular target: Protein deacetylase HDAC6 (Homo sapiens) (UniProt Q9UBN7); conditions: at 10 µM; remark: listed apart in the source
Compound,inhibition [1] [%],inhibition [2] [%]
Cc1cc(/C=C2\SC(=O)N(c3ccccc3)C2=O)c(C)n1-c1cccnc1,96.7,–
O=C(NOCCO)c1ccc2cncn2c1Nc1ccc(I)cc1F,1.39,–
COc1ccc(C(=O)Nc2c(Cl)cncc2Cl)cc1OC1CCCC1,8.11,–
Oc1ccc(Cl)cc1,-5.79,–
O=C(O)CNC(=O)c1ccccc1I,36.6,–
CCOC(=O)C12CC1/C(=N\O)c1ccccc1O2 (stereo unspecified),38.5,–
CCOC(=O)[C@H](CCc1ccccc1)N[C@@H](C)C(=O)N1Cc2cc(OC)c(OC)cc2C[C@H]1C(=O)O,-0.68,–
Cc1ccc(C)c(C(O)CNC(C)C)c1 (stereo unspecified),7.8,–
O=C1CCC2CCC(=O)N12,5.05,–
CC[C@H]1[C@@H](O)[C@@H]2[C@H](CC[C@]3(C)[C@@H]([C@H](C)CCOS(=O)(=O)O)CC[C@@H]23)[C@@]2(C)CC[C@@H](O)C[C@@H]12,-1.78,–
CC(=O)Oc1ccccc1C(=O)Nc1ncc([N+](=O)[O-])s1,103,–
OC[C@H]1O[C@H](O)C[C@@H](O)[C@@H]1O,-3.53,–
CCCCN(CC)c1c([N+](=O)[O-])cc(C(F)(F)F)cc1[N+](=O)[O-],10.6,–
C[C@H]1CN(Cc2ccc(CC(=O)N3CCC(Nc4cccc(F)c4)CC3)cc2)CCN1,44.9,–
CCOC(=O)[C@H](CCc1ccccc1)N[C@@H](C)C(=O)N1C(=O)N(C)C[C@H]1C(=O)O,15.9,–
N=C1CCCN1Cc1[nH]c(=O)[nH]c(=O)c1Cl,55.5,–
CN1C(=O)N(c2ccc(C#N)c(C(F)(F)F)c2)C(=O)[C@@]1(CO)c1ccccc1,16.8,–
Cc1ccnc2c1CCCC2C(N)=S (stereo unspecified),-0.81,–
Cc1ncc(C[n+]2csc(CCOP(=O)(O)OP(=O)(O)O)c2C)c(N)n1,37.8,–
O=C1N=C(N2CCOCC2)CN1c1ccc(Cl)cc1,8.65,–
CC(C)(C)C(=O)NCCCC(=O)O,0.18,–
CN1CC[C@@]2(C)c3cc(OC(=O)Nc4ccccc4)ccc3N(C)[C@@H]12,54,–
CC(=O)O[C@]1(C(C)=O)CC[C@H]2[C@@H]3C=CC4=CC(=O)CC[C@]4(C)[C@H]3CC[C@@]21C,31.5,–

Compound,inhibition [1] [%],inhibition [2] [%]
Cn1cc(-c2ccc(F)c(C(F)(F)F)c2)nc1C1CCN(c2ncnc3[nH]ncc23)CC1,24,–
O=C(Nc1ncc(SCCN2CCCC2)s1)[C@]1(c2ccc(S(=O)(=O)C3CC3)cc2)C[C@H]1C1CCCCC1,-4.35,–
O=C(O)CNC(=O)c1c(O)c2ccccc2n(Cc2ccccc2)c1=O,81.7,–
Cc1cc(SCc2sc(-c3ccc(C(F)(F)F)c(F)c3)nc2C)ccc1OCC(=O)O,66.5,–
Cc1[nH]cnc1-c1ccc(Cl)cc1,80.5,–
CCNC(=O)[C@@H]1CCCN1C(=O)[C@H](CCCNC(=N)N)NC(=O)[C@H](CC(C)C)NC(=O)[C@@H](C)NC(=O)[C@H](Cc1ccc(O)cc1)NC(=O)[C@H](CO)NC(=O)[C@H](Cc1c[nH]c2ccccc12)NC(=O)[C@H](Cc1cnc[nH]1)NC(=O)[C@@H]1CCC(=O)N1,41.1,–
Nc1nccc(Oc2ccc(NC(=O)c3cn(COP(=O)(O)O)cc(-c4ccc(F)cc4)c3=O)cc2F)c1Cl,21.9,–
Cc1nc[nH]c1CCN,0.18,–
COc1cccc(CN2C[Si](C)(C)O[Si](C)(C)C2)c1,9.47,–
C[N+]1(CC2CC2)[C@@H]2C[C@@H](OC(=O)[C@H](CO)c3ccccc3)C[C@H]1[C@@H]1O[C@@H]12 (stereo partly specified),-9.14,–
O=C(CCn1cnc2c(=O)[nH]cnc21)Nc1ccc(C(=O)O)cc1,11.5,–
C=C1C[C@@]2(O)O[C@@]3(C[C@H]2C(C)C)[C@@H](C)CC[C@@H]13,20.2,–
Brc1ccc(NC2C3CC4CC(C3)CC2C4)cc1 (stereo unspecified),5.83,–
O[AsH]O[AsH]O (stereo unspecified),-5.16,–
O=C1NC(=O)c2c1c1c3ccccc3n3c1c1c2c2ccccc2n1C1CCC3O1,1.84,–
Cc1cc(Nc2ncnc3ccc(NC4=NC(C)(C)CO4)cc23)ccc1Oc1ccn2ncnc2c1,-3.24,–
Cc1cc(Nc2cc(C)c(C#N)c(N[C@@H](C)CCCC(C)(C)O)n2)n[nH]1,27.9,–
O=C(COc1cccc2c(=O)[nH]ccc12)c1ccccc1,65.9,–
CO[C@@H]1[C@H](O)[C@@H](CO)O[C@H]1n1cnc2c(NC3CCCCC3)ncnc21,13.2,–
C[C@]12C=CC(=O)C=C1CC[C@@H]1[C@@H]2[C@@H](O)C[C@@]2(C)[C@H]1CC[C@]2(O)C(=O)COP(=O)(O)O,22.1,–
CN1CCN(c2ccc3ccccc3n2)CC1,44.6,–
CCn1cnc(C(=O)NC)c1C(=O)NC,-8.83,–
C[C@@H](C(=O)O)c1ccc(-c2ccccc2)c(F)c1,0.12,–

Compound,inhibition [1] [%],inhibition [2] [%]
C[C@]12C=CC(=O)N[C@@H]1CC[C@@H]1[C@@H]2CC[C@]2(C)[C@@H](C(=O)Nc3cc(C(F)(F)F)ccc3C(F)(F)F)CC[C@@H]12,34.1,–
C#CC[C@H](c1nc2cc(Cl)ccc2c(=O)n1Nc1ccccc1)N(CCCN)C(=O)c1cccc(Cl)c1F,11.7,–
COc1nc2ccc(Br)cc2cc1[C@@H](c1ccccc1)[C@@](O)(CCN(C)C)c1cccc2ccccc12,73.7,–
CCO[C@@H]1OC(=O)C[C@@H]1NC(=O)[C@@H]1CCCN1C(=O)[C@@H](NC(=O)c1ccc(N)c(Cl)c1)C(C)(C)C,12.6,–
Nc1ncnc2c1ncn2[C@@H]1O[C@H](COP(=O)(O)OP(=O)(O)OP(=O)(O)O)[C@@H](O)[C@H]1O,-7.9,–
CCC[N+]12C3C[C@H](C4C(O)[C@]5(C[C@@H]41)c1ccccc1N(C)[C@@H]35)[C@H](CC)[C@H]2O (stereo partly specified),26.3,–
COc1cc(/C=C/C(N)=O)cc(OC)c1OC,13.3,–
CC(C)(C)C(=O)OCC(=O)[C@H]1CC[C@H]2[C@@H]3CCC4=CC(=O)CC[C@]4(C)[C@H]3CC[C@]12C,23.8,–
CC(C1=C(CCN(C)C)Cc2ccccc21)c1ccccn1 (stereo unspecified),-6.73,–
Cc1ccc(NCCCc2ccccc2)c(N)c1,78.2,–
CC12CCC(=O)C=C1CCC1C2[C@@H](O)CC2(C)C1CC[C@]2(O)C(=O)COP(=O)(O)O (stereo partly specified),2.87,–
N#CCC(=O)c1ccccc1,19.1,–
Cc1ccc([N+](=O)[O-])cc1O,25.1,–
O=C(O)c1cc(/N=N/c2ccc(O)c(C(=O)O)c2)ccc1O,98.2,–
O=C(Nc1ccc(S(=O)(=O)C(F)(F)F)cc1)C1=CCN(c2ncccc2C(F)(F)F)CC1,8.48,–
CCOC(=O)CNC(=O)[C@@H]1CCCN1C(=O)Cc1ccccc1 (PhAc-Pro-Gly-OEt),4.19,–
N[C@@H](CC(=O)N1CCn2c(nnc2C(F)(F)F)C1)Cc1n[nH]c2c(F)c(F)ccc12,18.7,–
C[C@@H](O[C@H]1OCCN(Cc2nn[nH]c2CN(C)C)[C@H]1c1ccc(F)cc1)c1cc(C(F)(F)F)cc(C(F)(F)F)c1,12.9,–
c1cc(Nc2cc(C3CC3)n[nH]2)nc(Nc2ccc3[nH]cnc3c2)n1,77.3,–
COC(=O)/C=C/C(=O)OCCN1C(=O)CCC1=O,-0.93,–
Nc1nc(Nc2ccc3c(c2)CC[C@@H](N2CCCC2)CC3)nn1-c1cc2c(nn1)-c1ccccc1CCC2,2.38,–
COc1cc(OC)c(/C=C/S(=O)(=O)Cc2ccc(OC)c(OP(=O)(O)O)c2)c(OC)c1,6.33,–
COc1cccc2c1C(=O)c1c(O)c3c(c(O)c1C2=O)C[C@@](O)(C(=O)CO)C[C@@H]3O[C@H]1C[C@H](N)[C@H](O[C@@H]2CCCCO2)[C@H](C)O1,92.2,–

Compound,inhibition [1] [%],inhibition [2] [%]
C/C1=C/C[C@@H](/C(C)=C/c2csc(C)n2)OC(=O)C[C@H](O)C(C)(C)C(=O)[C@H](C)[C@@H](O)[C@@H](C)CCC1,-9.51,–
COc1nc(N)nc2c1ncn2[C@@H]1O[C@H](CO)[C@@H](O)[C@@H]1O,35.9,–
CCC(=O)NO,83.8,–
CCC(CC)C(c1ccc(Nc2nc3ccccc3s2)cc1)n1cncn1 (stereo unspecified),11.9,–
"HYALURONIC ACID, CHEMBL5314376",–,-9.36
O=C(Nc1cccc(C(F)(F)F)c1)Nc1ccc(Br)cc1-c1nnn[nH]1,-9.24,–
COc1ncc(-c2ccc3c(Nc4cc(Oc5cc(F)cc(F)c5)cc(C(=O)O)c4)c(S(=O)(=O)NC4CC4)cnc3c2)c(OC)n1,12.8,–
Oc1ccc2ccccc2c1,57.1,–
CCOC(=O)c1ccccc1OC(N)=O,7.12,–
c1ccc(-c2cnn3cc(-c4ccc(OCCN5CCOCC5)cc4)cnc23)cc1,92.3,–
N=C(N)NCCC[C@H](N)C(=O)O,3.94,–
Nc1nc(OCc2cc(Br)cs2)c2[nH]cnc2n1,65.4,–
NC(=O)c1cc[n+](CC2=C(C(=O)[O-])N3C(=O)[C@@H](NC(=O)Cc4cccs4)[C@H]3SC2)cc1,-9.58,–
C(=C\c1ccccc1)/CN1CCN(CCOC(c2ccccc2)c2ccccc2)CC1,-6.12,–
O=C(O)CCCCCCCCCCCCCCc1ccc(I)cc1,21.6,–
CCCC[C@H](NC(C)=O)C(=O)N[C@H]1CC(=O)NCCCC[C@@H](C(=O)O)NC(=O)[C@H](Cc2c[nH]c3ccccc23)NC(=O)[C@H](CCCNC(=N)N)NC(=O)[C@@H](Cc2ccccc2)NC(=O)[C@H](Cc2c[nH]cn2)NC1=O,38.5,–
N=C(N)Nc1ccc(C(=O)Oc2ccc3cc(C(=N)N)ccc3c2)cc1,29.9,–
C[C@]12CC[C@@H]3c4ccc(O)cc4CC[C@H]3[C@@H]1[C@@H](O)[C@@H](O)[C@@H]2O,5.04,–
CN(C)c1ccc(C(=O)NCCCCCCC(=O)NO)cc1,102,–
CC[n+]1c(-c2ccccc2)c2cc(N)ccc2c2ccc(N)cc21,2.78,–
CCOC(=O)C1=C(N)Oc2ccc(Br)cc2[C@H]1[C@H](C#N)C(=O)OCC,52.9,–
C[C@@H](N[C@H]1CCCC[C@@H]1NC(=O)c1ccc(Cl)cc1)c1cccc2ccccc12,18.9,–

# Source: ChEMBL document CHEMBL4808148, “HDAC6 screening dataset using tau-based substrate in an enzymatic assay yields selective inhibitors and activators” (2021)
